For 15 sequences, binding signal results are on record in publication PMC3218832.

Among the targets are RELARELA (p65 homodimer) (Homo sapiens, UniProt Q04206 1-307); p50p50 homodimer (Homo sapiens, UniProt P19838 7-356); RELB subunit;p50 subunit (Homo sapiens;Homo sapiens, UniProt Q01201;P19838 120-401;7-356).
Common to all, as to assay: protein binding microarray; high values mean tight binding
What all share (settings): dsDNA, one strand shown

The next assay addresses T1, p52p52 homodimer (Homo sapiens, UniProt Q00653 4-332).
T1 sequence: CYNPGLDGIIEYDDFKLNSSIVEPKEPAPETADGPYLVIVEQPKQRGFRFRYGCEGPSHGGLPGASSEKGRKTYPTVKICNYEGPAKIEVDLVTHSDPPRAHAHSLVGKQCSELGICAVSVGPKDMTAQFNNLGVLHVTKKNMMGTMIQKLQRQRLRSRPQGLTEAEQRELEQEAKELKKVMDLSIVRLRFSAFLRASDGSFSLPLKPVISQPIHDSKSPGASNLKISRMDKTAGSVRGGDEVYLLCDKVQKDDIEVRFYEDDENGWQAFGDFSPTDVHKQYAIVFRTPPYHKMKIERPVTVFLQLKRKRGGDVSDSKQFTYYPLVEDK

The target in assay [1] is RELA (p65) subunit of heterodimer;p50 subunit (Homo sapiens;Homo sapiens, UniProt Q04206;P19838 1-307;7-356).
Chain of RELA (p65) subunit of heterodimer;p50 subunit (Q04206 1-307, chain 1 of 2): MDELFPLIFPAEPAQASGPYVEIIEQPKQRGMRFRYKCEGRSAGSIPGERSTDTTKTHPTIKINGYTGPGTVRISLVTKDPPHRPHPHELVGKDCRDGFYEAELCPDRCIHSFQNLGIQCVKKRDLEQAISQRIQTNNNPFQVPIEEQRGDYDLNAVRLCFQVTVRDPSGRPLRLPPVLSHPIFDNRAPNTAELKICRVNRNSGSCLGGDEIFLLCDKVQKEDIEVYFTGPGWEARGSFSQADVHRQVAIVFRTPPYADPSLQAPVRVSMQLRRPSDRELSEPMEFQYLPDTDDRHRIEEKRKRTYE
Chain of RELA (p65) subunit of heterodimer;p50 subunit (P19838 7-356, chain 2 of 2): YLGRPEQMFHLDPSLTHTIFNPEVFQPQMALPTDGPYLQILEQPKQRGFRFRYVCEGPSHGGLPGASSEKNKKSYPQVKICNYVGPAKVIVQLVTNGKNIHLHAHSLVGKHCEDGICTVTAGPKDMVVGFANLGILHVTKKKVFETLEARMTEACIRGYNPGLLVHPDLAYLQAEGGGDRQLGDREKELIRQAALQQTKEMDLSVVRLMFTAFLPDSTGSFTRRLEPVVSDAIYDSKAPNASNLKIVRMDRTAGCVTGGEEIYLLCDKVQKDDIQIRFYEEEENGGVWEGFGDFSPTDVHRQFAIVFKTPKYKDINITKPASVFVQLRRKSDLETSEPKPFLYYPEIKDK
The target of assay [2] is RELA (p65) subunit of heterodimer;p52 subunit (Homo sapiens;Homo sapiens, UniProt Q04206;Q00653 1-307;4-332).
A further assay concerns the target T2, RELB subunit;p52 subunit (Homo sapiens;Homo sapiens, UniProt Q01201;Q00653 120-401;4-332).
T2 sequence 1: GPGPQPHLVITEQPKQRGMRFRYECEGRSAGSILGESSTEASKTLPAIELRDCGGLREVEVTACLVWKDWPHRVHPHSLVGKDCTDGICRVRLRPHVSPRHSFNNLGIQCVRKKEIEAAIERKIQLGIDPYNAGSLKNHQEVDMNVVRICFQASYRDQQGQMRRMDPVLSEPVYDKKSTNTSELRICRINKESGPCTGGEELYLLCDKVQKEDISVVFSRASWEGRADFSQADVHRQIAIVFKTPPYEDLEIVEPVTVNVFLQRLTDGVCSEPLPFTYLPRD
T2 sequence 2: T1 sequence

Assay [3] addresses C-Rel subunit;p50 subunit (Homo sapiens;Homo sapiens, UniProt Q04864;P19838 1-285;7-356).
The target of assay [4] is T3, C-Rel subunit;p52 subunit (Homo sapiens;Homo sapiens, UniProt Q04864;Q00653 1-285;4-332).
T3 sequence 1: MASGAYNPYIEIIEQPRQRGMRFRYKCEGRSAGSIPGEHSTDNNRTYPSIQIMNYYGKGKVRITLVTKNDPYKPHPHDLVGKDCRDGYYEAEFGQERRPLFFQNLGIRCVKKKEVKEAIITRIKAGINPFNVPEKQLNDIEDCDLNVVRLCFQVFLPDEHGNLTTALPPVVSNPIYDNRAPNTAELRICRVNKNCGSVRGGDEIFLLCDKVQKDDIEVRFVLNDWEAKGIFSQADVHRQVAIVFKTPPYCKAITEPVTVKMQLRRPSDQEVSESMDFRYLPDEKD
T3 sequence 2: T1 sequence

Chain of p50p50 homodimer (P19838 7-356): as the sequence (P19838 7-356, chain 2 of 2) above
Chain of RELARELA (p65 homodimer) (Q04206 1-307): as the sequence (Q04206 1-307, chain 1 of 2) above

With GGGTAGTTCCT, the binding signal in the assay with RELARELA (p65 homodimer) was 0.746 z-score; in the assay with p50p50 homodimer, 0.495 z-score; with p52p52 homodimer, 0.541 z-score; in [1], 0.394 z-score; in [2] it was 0.345 z-score; with RELB subunit;p50 subunit, -0.0983 z-score. Further, the results for the binding signal (in the assay with RELB subunit;p52 subunit; in [3]; in [4]) were 0.0547 z-score, 0.249 z-score and 0.583 z-score, respectively.
Turning to AGAAACTTCCC, the binding signal in the assay with RELARELA (p65 homodimer) was 2.01 z-score; with p50p50 homodimer, 0.652 z-score; with p52p52 homodimer it was 0.45 z-score; in assay [1], 0.846 z-score; in [2], 0.818 z-score; with RELB subunit;p50 subunit, 0.409 z-score. The binding signal in the assay with RELB subunit;p52 subunit turned out to be 0.541 z-score; in assay [3] it was 0.576 z-score; in [4], 0.741 z-score.
Regarding CAAAAATCCCC, the binding signal was determined as 2.62 z-score with RELARELA (p65 homodimer); 1.37 z-score in the assay with p50p50 homodimer; 2.67 z-score with p52p52 homodimer; 2.11 z-score in assay [1]; 2.3 z-score in assay [2]; 2.84 z-score with RELB subunit;p50 subunit. The binding signal in the assay with RELB subunit;p52 subunit is 2.28 z-score; in assay [3], 1.91 z-score; in assay [4] it was 2.55 z-score.
Turning to AAAGGCCTCCC, the binding signal with RELARELA (p65 homodimer) is -1.18 z-score; in the assay with p50p50 homodimer, -0.959 z-score; in the assay with p52p52 homodimer, -0.552 z-score; in assay [1], -0.794 z-score; in assay [2], -0.782 z-score; with RELB subunit;p50 subunit, -0.857 z-score. Besides, the results for the binding signal (in the assay with RELB subunit;p52 subunit; in assay [3]; in [4]) were -0.868 z-score, -1.17 z-score and -0.735 z-score, respectively.
Consider GGAGACTTCCC, for which the binding signal with RELARELA (p65 homodimer) is 1.11 z-score; with p50p50 homodimer it was 0.00445 z-score; in the assay with p52p52 homodimer it was 0.117 z-score; in assay [1], 0.505 z-score; in assay [2], 0.17 z-score; with RELB subunit;p50 subunit, -0.132 z-score. Also, the binding signal with RELB subunit;p52 subunit is -0.125 z-score; in assay [3], 0.335 z-score; in assay [4], 0.286 z-score.
In the case of CAGTAAATCCT, the binding signal is -0.441 z-score with RELARELA (p65 homodimer); -1.23 z-score with p50p50 homodimer; -0.605 z-score with p52p52 homodimer; -0.903 z-score in [1]; -0.822 z-score in assay [2]; -0.822 z-score with RELB subunit;p50 subunit. For the same sequence, the values for the binding signal (with RELB subunit;p52 subunit; in assay [3]; in assay [4]) were -0.598 z-score, -1.01 z-score and -0.81 z-score, respectively.
With CGAGTGGTCCC, the binding signal with RELARELA (p65 homodimer) was -0.301 z-score; with p50p50 homodimer, -0.0725 z-score; in the assay with p52p52 homodimer it was -0.0457 z-score; in assay [1], -0.513 z-score; in assay [2], -0.369 z-score; with RELB subunit;p50 subunit it was 0.0154 z-score. The figures for the binding signal (in the assay with RELB subunit;p52 subunit; in assay [3]; in assay [4]) were -0.138 z-score, -0.515 z-score and -0.428 z-score, respectively.
As for CAAGATCTCCT, the binding signal was -0.508 z-score with RELARELA (p65 homodimer); -1.36 z-score in the assay with p50p50 homodimer; -0.744 z-score with p52p52 homodimer; -1.11 z-score in [1]; -1.02 z-score in assay [2]; -1.04 z-score in the assay with RELB subunit;p50 subunit. Further, the binding signal with RELB subunit;p52 subunit is -1.06 z-score; in assay [3] it was -1.49 z-score; in [4], -1.01 z-score.
Turning to CGATGTGTCCC, the binding signal in the assay with RELARELA (p65 homodimer) was 0.341 z-score; with p50p50 homodimer, -0.155 z-score; with p52p52 homodimer, 0.228 z-score; in assay [1], 0.0812 z-score; in [2] it was 0.0701 z-score; in the assay with RELB subunit;p50 subunit it was -0.0289 z-score. Also, the binding signal is 0.0454 z-score with RELB subunit;p52 subunit, 0.132 z-score in assay [3] and 0.074 z-score in assay [4].
For CGGAAAACCCC, the binding signal in the assay with RELARELA (p65 homodimer) came out at 3.69 z-score; with p50p50 homodimer, 1.19 z-score; with p52p52 homodimer it was 2.57 z-score; in assay [1], 2.32 z-score; in [2], 2.28 z-score; in the assay with RELB subunit;p50 subunit, 1.23 z-score. Also, the results for the binding signal (with RELB subunit;p52 subunit; in assay [3]; in assay [4]) were 2.18 z-score, 2.07 z-score and 3.23 z-score, respectively.
Consider GGAGGACCCCT, for which the binding signal with RELARELA (p65 homodimer) is -0.648 z-score; with p50p50 homodimer, -0.192 z-score; in the assay with p52p52 homodimer, -0.0995 z-score; in assay [1], 0.108 z-score; in [2], 0.173 z-score; with RELB subunit;p50 subunit, -0.321 z-score. For the same sequence, the binding signal with RELB subunit;p52 subunit was -0.0771 z-score; in [3], 0 z-score; in assay [4], 0.275 z-score.
Regarding AAGTGGCCCCC, the binding signal in the assay with RELARELA (p65 homodimer) was -0.634 z-score; with p50p50 homodimer, 0.242 z-score; with p52p52 homodimer, -0.0278 z-score; in assay [1], -0.101 z-score; in assay [2], 0.0039 z-score; in the assay with RELB subunit;p50 subunit it was 0.173 z-score. The binding signal in the assay with RELB subunit;p52 subunit stood at 0.29 z-score; in [3], 0.101 z-score; in [4] it was 0.0509 z-score.
Turning to CAGAATACCCT, the binding signal amounted to 0 z-score with RELARELA (p65 homodimer); 1.12 z-score in the assay with p50p50 homodimer; 0.546 z-score with p52p52 homodimer; 0.635 z-score in assay [1]; 0.477 z-score in [2]; 0.743 z-score with RELB subunit;p50 subunit. In addition, the binding signal with RELB subunit;p52 subunit is 0.882 z-score; in assay [3] it was 0.496 z-score; in assay [4], 0.421 z-score.
Consider CGGTAAACCCT, for which the binding signal with RELARELA (p65 homodimer) is 0.285 z-score; with p50p50 homodimer, -0.188 z-score; in the assay with p52p52 homodimer, 0.217 z-score; in [1], -0.158 z-score; in assay [2], 0.0419 z-score; in the assay with RELB subunit;p50 subunit it was -0.151 z-score. The binding signal is -0.0534 z-score in the assay with RELB subunit;p52 subunit, -0.122 z-score in assay [3] and 0.186 z-score in assay [4].
For the sequence AGGTATACCCT, the binding signal with RELARELA (p65 homodimer) is -0.0429 z-score; with p50p50 homodimer, -0.139 z-score; in the assay with p52p52 homodimer it was -0.102 z-score; in assay [1] it was -0.262 z-score; in [2], -0.241 z-score; with RELB subunit;p50 subunit, -0.242 z-score. Also, the binding signal was -0.17 z-score with RELB subunit;p52 subunit, -0.467 z-score in assay [3] and -0.258 z-score in assay [4].
